# High-throughput results from PubChem BioAssay.
# This is a sample that favours compounds with a hit; in the whole collection about 14% have one here.
# Giardia FBPA inh: inhibitors of Giardia lamblia fructose-1,6-bisphosphate aldolase | A8B2U2 | purified Giardia FBPA | Potency, µM (highest dose often 59.6 µM), usual class: inhibitors | 0.71% of 290,000 active; note: nearly all actives have a fitted effect of over 55% in size
# Target sequence (A8B2U2 whole entry, looked up): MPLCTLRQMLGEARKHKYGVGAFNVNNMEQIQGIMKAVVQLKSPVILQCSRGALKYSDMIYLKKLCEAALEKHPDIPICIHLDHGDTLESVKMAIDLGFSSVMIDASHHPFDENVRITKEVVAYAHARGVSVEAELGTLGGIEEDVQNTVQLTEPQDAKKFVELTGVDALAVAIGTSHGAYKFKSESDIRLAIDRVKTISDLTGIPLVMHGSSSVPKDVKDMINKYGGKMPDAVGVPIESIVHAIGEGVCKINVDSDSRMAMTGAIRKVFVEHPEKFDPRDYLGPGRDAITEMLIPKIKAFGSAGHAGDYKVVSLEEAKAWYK
#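 Giardia FBPA (40 nM reagent) was preincubated 10 min at RT with compound (up to 57.5 uM final), then substrate plus GAPDH/TPI/NAD/arsenate coupling system with diaphorase/resazurin was added; resorufin fluorescence (525/598 nm) was read after 20 min.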
# HCMV antiviral: human cytomegalovirus inhibition. AID 1259415. activity change, negative = inhibition, % at 57.5 µM. HFF cells, HCMV-luciferase reporter, 72 h; hits give low values. 4.5% of 410,000 active; in the data active = activity change below about -60%; inconclusive = no clear call, values can overlap the other calls; inactive = above about -39%
#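 Steps: HFFs plated, 16 h 37C; compounds added; HCMV-luciferase added to MOI 1 PFU/cell; 72 h 37C; OneGlo reagent, 5 min room temperature; luminescence read, normalized to controls.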
# Sm TGR inh: S. mansoni TGR enzyme inhibition; purified TGR, DTNB reduction, TNB absorbance 405 nm; 3% of 360,000 active; AID 485364; Potency, µM (series often up to 114 µM), most hits filed as inhibitors; Q962Y6; note: nearly all actives have a fitted effect of over 60% in size
#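 TGR 20 nM + NADPH 100 uM (dispensed conc.), cpd preinc 15 min RT; start with NADPH (500 uM addition) then DTNB (15 mM addition). Kinetic TNB absorbance, 405 nm filter. Four-parameter Hill fit across titration.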
# Pf growth 48h: P. falciparum growth inhibition at 48 hours (one generation); P. falciparum luciferase growth in erythrocytes, 48 h; AID 504832; 5.9% of 310,000 active; Potency, µM (doses to about 28.7 µM), usual class: inhibitors
#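 Luciferase-expressing P. falciparum in infected erythrocytes (2% hematocrit, 0.1% parasitemia final) in RPMI 1640/0.5% Albumax were exposed to compound for 48 hours at 37 C, 5% CO2; growth read as luminescence.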
# Pf growth 96h: P. falciparum growth inhibition at 96 hour, primary screen for plastid delayed-death inhibitors; 6.9% of 320,000 active; AID 504834; P. falciparum luciferase reporter growth, 96 h; Potency, µM (top dose mostly 28.7 µM), actives largely listed as inhibitors
#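 96 h incubation, 37 C, 5% CO2, of luciferase-reporter P. falciparum-infected RBCs (2% hematocrit, 0.05% parasitemia final) with test compounds; endpoint luminescence.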
# Numbers stand for hits; - = inactive; ? = inconclusive; . = no result shown; [ ] = another dose, or the depositor's remark. Unless noted, calls come from the whole dose curve; as a rule, active = well fitted curve in the direction sought with a large enough effect; inconclusive = small, poorly fitted or top-dose-only effect, or another doubt; inactive = no such curve, though single readings can be large; an effect the other way counts as inactive or inconclusive.
SMILES,Giardia FBPA inh,HCMV antiviral,Sm TGR inh,Pf growth 48h,Pf growth 96h
Cc1ccccc1Nc1c2c(nc3nncn13)CCC2,.,-,?,.,.
CCOc1ccccc1NC(=O)N1CCN(S(=O)(=O)c2ccc3c(ccn3C)c2)CC1,.,-,-,.,.
O=C(O)c1cccc(N/N=C/c2sc(N3CCOCC3)nc2-c2ccccc2)c1,-,-,-,?,5.22µM
C=CCn1c(SC2CCOC2=O)nc2sc(C)c(C)c2c1=O (stereo unspecified),-,-,-,-,13.1µM
COc1ccc(C(=O)Nc2ccc(N3CCN(c4ccccc4)CC3)c(C(=O)O)c2)cc1,.,-,-,.,.
COc1ccc(-c2csc3ncnc(N4CCN(C(=O)c5ccco5)CC4)c23)cc1,.,-,-,?,?
Cc1cnc(CNc2ncncc2-c2cccc(C#N)c2)cn1,-,.,.,.,.
Cc1ccnc(NC(c2cccc(O)c2)c2ccc3ccc(C)nc3c2O)c1 (stereo unspecified),.,-,1.58µM,.,.
COC(=O)c1c(N2C(=O)CC(Sc3ncccc3C(=O)O)C2=O)sc(C)c1C (stereo unspecified),-,-,20µM,-,-
Cc1ccc(S(=O)(=O)NCCC(=O)Oc2ccc3ccc(=O)oc3c2)cc1,-,-,16µM,-,-
O=C(N/N=C/c1ccc(C(F)(F)F)cc1)c1ccncc1,-,-,-,-,1.65µM
CCOC(=O)C1CCN(CC(O)COCc2ccc(Cl)cc2)CC1 (stereo unspecified),.,-,-,-,-
CC(C)Oc1cccc(Nc2nccc3c2cc(-c2ccc(C(=O)N(C)C)cc2)n3C)c1,.,-,.,.,.
CCn1c(CCNC(=O)c2cccs2)nnc1SCC(=O)Nc1nc(-c2ccccc2)cs1,-,-,-,11.7µM,?
Cc1ccc(-n2cc(CN(C)Cc3nccn3C)c(-c3ccc(F)cc3)n2)cc1,-,?,-,8.28µM,-
COc1cc(C(CC(=O)N2CCOCC2)c2c(OC)cc(OC)c3c(-c4ccccc4)cc(=O)oc23)cc(OC)c1OC (stereo unspecified),-,.,.,.,.
COc1ccc2nc3oc(C(=O)NCc4ccccc4OC)cc3cc2c1,.,-,-,.,.
CCN1CCc2c(sc(-n3cccc3)c2C(C)NC(=O)Nc2cc(Cl)c(OC)cc2OC)C1 (stereo unspecified),.,-,-,.,.
Cc1nnc(N(CCC#N)CCC#N)s1,-,-71.7,-,-,-
CNC(=O)N(O)C1N(C)C(=O)N(CC(=O)OC)C1(C)C (stereo unspecified),-,-,-,-,-
Nc1ncnc2c1ncn2C1CCCO1 (stereo unspecified),-,-73.5,-,-,-
O=C1Nc2cc(C(=O)N3CCC4(CC3)OCCO4)ccc2NC1CSCc1cccc(F)c1 (stereo unspecified),.,.,50µM,-,-
Cc1ccc(Nc2nc(N)c3ccccc3n2)cc1C,?,-,-,?,?
Cc1ccc(S(=O)(=O)Cc2ccc(C(=O)N3CCC(C(N)=O)CC3)o2)cc1,.,-,-,-,10µM
COc1ccc(S(=O)(=O)Nc2ccc(N3CCOCC3)cc2)cc1,-,-,-,.,-
SMILES,Giardia FBPA inh,HCMV antiviral,Sm TGR inh,Pf growth 48h,Pf growth 96h
Cc1[nH]c2ccc(Br)cc2c(=O)c1CN1CCCCCC1,-,-,-,10µM,-
N#CC(C#N)=C(Nc1ccc(F)cc1)SCc1cccc(Br)c1,-,-99,-,?,?
Cc1nc2ncnn2c(N2CCCC(C(=O)Nc3ccc4c(c3)CCC4)C2)c1C (stereo unspecified),-,-101.1,-,5.22µM,-
COCc1cc(CN2CCCC2)c(O)c2ncccc12,?,-95,?,2.9µM,?
O=c1cc(CSc2ccc(Cl)cc2)[nH]c2[nH]n(-c3ccccc3)c(=O)c12,-,-,45µM,-,-
O=C(CN1C(=O)NC2(CCCC2)C1=O)NCc1ccc(Cl)cc1,.,-,.,.,.
CCN(CC)S(=O)(=O)c1ccc2[nH]cc(C(=O)NCCC3=CCCCC3)c(=O)c2c1,-,-83.1,-,8.28µM,-
CCOc1ccc(CCNC(=O)/C=C/c2ccco2)cc1OCC,.,-,6.31µM,-,?
COC(=O)C(NC(=O)c1ccccc1)=C(C)C,-,-,-,-,4.1µM
O=C(c1ccco1)N1CCC2(CCCN(Cc3ccncc3)C2)CC1,-,.,.,.,.
COc1ccc(CNC(=O)Nc2ccc3c(c2)c(=O)n(C)n3Cc2cccc(C(F)(F)F)c2)cc1,.,-,.,.,.
Cc1cccc(C(=O)Nc2nnc(S(=O)(=O)N(C)c3ccccc3C)s2)c1,.,-,-,.,.
O=[N+]([O-])C(=C1Nc2ccccc2N1)C(Cl)=C(Cl)Cl,?,-,3.2µM,-,-
COc1ccc(CCNC(=O)c2ccccc2C(=O)NCCc2ccc(OC)cc2)cc1,.,-,.,.,.
Cc1ccc([C@@H]2[C@@H]3C(=O)N(C)C(=O)[C@@H]3[C@]3(C)C(=O)N(Cc4ccc(-c5ccccc5)cc4)CC(=O)N23)o1,-,-,?,-,-
O=C(NC(=S)Nc1ccc2cn[nH]c2c1)c1ccccc1,?,-,14µM,-,-
COc1ccccc1CNc1ncnc2ccc(-c3ccccc3C#N)cc12,-,.,.,.,.
CCCS(=O)(=O)NC(=O)C1(C)CCN(C(=O)c2cc(F)cc(F)c2)C1 (stereo unspecified),.,-,.,.,.
COc1ccc(S(=O)(=O)N2CCc3ccccc32)cc1C(=O)NCCc1ccccn1,-,?,-,10.4µM,?
Cc1ccc(NC(=O)CSc2nc3ccccc3c(=O)n2CCCN2CCCCC2)cc1C,-,-,-,11.7µM,-
CCn1c(-c2ccc(N)cc2)nc2ccccc21,-,-,-,.,-
O=c1[nH]c2cc3c(cc2cc1CN(Cc1cccs1)Cc1nnnn1Cc1ccco1)OCCO3,?,-,11.2µM,?,11.7µM
O=C(NC1CC1)C1=C[C@@H](C2CC2)C[C@@H](OCCCCO)O1,.,-,.,.,.
N#Cc1nc(-c2ccc(F)cc2)oc1NCCCn1ccnc1,-,.,-,-,-
O=C(O)COc1ccc2c3c(c(=O)oc2c1)CCCC3,-,-79.8,.,-,-
SMILES,Giardia FBPA inh,HCMV antiviral,Sm TGR inh,Pf growth 48h,Pf growth 96h
CCOc1ccc(CCNC(=O)CS(=O)(=O)Cc2nc(-c3ccc(OC)cc3)oc2C)cc1,-,-,-,-,-
CCn1cc(C(=O)O)c(=O)c2cc(F)c(N3CCN(C(=S)NC(=O)c4ccc(F)c(F)c4)CC3)cc21,-,-,-,6.6µM,-
Cc1nnsc1C(=O)NC1CCCc2c1cnn2-c1ccccc1F (stereo unspecified),.,-87,-,-,-
O=C(O)CCCC(=O)OCCCCc1cccs1,-,-,-,-,5.22µM
O=C(NNS(=O)(=O)c1ccc(Cl)cc1)NC1CCCCC1,-,-,-,-,-
C[C@H](NC(=O)c1ncn(Cc2ccccc2)c1C(=O)N[C@@H](C)c1ccccc1)c1ccccc1,.,-,-,?,8.3µM
CCOC(=O)Nc1ccc(S(=O)(=O)NCc2ccccc2)cc1,-,-62,-,-,-
